Measured values published in PubChem BioAssay (EPA / NIEHS).
Results filed as inconclusive are left out. Calls of active or inactive are those of the source. Rule for the calls: active = hit-call score of the fitted dose curve at least 0.9, where 1 is the maximum; inconclusive = response in the unintended direction; inactive = score below 0.9.

test system: Sodium/Iodide Symporter (NIS), SLC5A5 (gene 6528); test: CPHEA_Stoker_NIS_Inhibition_RAIU: CPHEA's Radioactive Iodide Uptake (RAIU) Assay for Sodium/Iodide Symporter (NIS) Inhibition, Stoker and Laws Labs (AID 2283841)
Outline: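 hNIS-HEK293T-EPA cells incubated 2 h at room temperature with compound (0.001–100 uM, 0.5% DMSO) and 329 pM final 125I in HBSS/10 mM HEPES, pH 7.4. Intracellular 125I counted; normalised to DMSO maximal uptake, triplicate, three biological replicates.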

SMILES	outcome	AC50
CCOC(=O)Cc1cccc2ccccc12	inactive	
O=C(C=Cc1ccccc1)OCc1ccccc1	inactive	
CO[Si](OC)(OC)c1ccccc1	inactive	
c1ccc2c(c1)ccc1cc3c(ccc4ccccc43)cc12	inactive	
CCCCCCCCCCOS(=O)(=O)O		8.08 µM (active)
CC(C)(C)c1ccc(OC(=O)c2ccccc2O)cc1	inactive	
NC(CO)(CO)CO	inactive	
CCCCCCCC[N+](C)(CCCCCCCC)CCCCCCCC		10.4 µM (active)
CN(C)c1ccc(C(=N)c2ccc(N(C)C)cc2)cc1		19.8 µM (active)
Oc1ccc(Cl)cc1Cc1cc(Cl)ccc1O		9.92 µM (active)
CCN(CCC#N)c1ccc(N=Nc2c(Cl)cc([N+](=O)[O-])cc2Cl)cc1	inactive	
CC/C=C\C/C=C\C/C=C\CCCCCCCC(=O)O	inactive	
O=c1cc(-c2ccccc2)oc2ccccc12	inactive	
